Screens deposited in PubChem BioAssay by National Center for Advancing Translational Sciences (NCATS).
Hits are enriched below; roughly 9.2% of the tested compounds scored in any of these assays.
FLuc modulator: counter-screen for miR-21 project: firefly luciferase inhibitors or activators | P08659 | Potency, µM (series often up to 57.5 µM), without a hit: at the top dose activity change, negative = inhibition, usual class: inhibitors | 6.9% of 360,000 active | purified FLuc, Km substrates, luminescence inhibition;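 note: plate controls were vehicle for no effect and reference inhibitor for full effect; nearly all actives have a fitted effect of over 55% in size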
Target sequence (P08659 whole entry, looked up): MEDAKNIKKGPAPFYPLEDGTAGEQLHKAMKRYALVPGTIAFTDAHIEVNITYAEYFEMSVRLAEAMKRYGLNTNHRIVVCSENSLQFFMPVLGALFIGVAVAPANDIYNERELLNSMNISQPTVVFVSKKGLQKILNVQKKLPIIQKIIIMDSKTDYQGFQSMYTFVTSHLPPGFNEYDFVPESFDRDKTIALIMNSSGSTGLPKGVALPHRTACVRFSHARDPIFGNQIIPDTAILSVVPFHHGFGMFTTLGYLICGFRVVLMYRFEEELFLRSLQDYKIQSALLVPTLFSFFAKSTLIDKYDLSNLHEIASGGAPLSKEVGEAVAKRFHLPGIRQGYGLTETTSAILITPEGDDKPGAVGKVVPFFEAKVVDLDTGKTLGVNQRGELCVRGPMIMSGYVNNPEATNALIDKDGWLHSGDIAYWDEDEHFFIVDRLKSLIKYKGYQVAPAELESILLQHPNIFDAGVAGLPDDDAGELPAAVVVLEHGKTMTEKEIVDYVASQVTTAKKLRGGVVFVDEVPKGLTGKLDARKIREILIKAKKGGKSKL
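Biochemical qHTS of compounds, final roughly 60 µM downward over six points, against 10 nM purified firefly luciferase using Km concentrations of substrates (10 uM D-luciferin, 10 uM ATP) in Tris acetate pH 7.5 buffer; luminescence output.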
SMN2 splice enh: increases expression of the SMN2 splice variant | Potency, µM (doses to about 46.1 µM), for the others: top-dose activity change, positive = activation, usual class: activators | HEK293 SMN2-luciferase splicing reporter, luminescence, 30-36 h | 2.8% of 210,000 active; note: % of control where 0% means no effect; nearly all actives have a fitted effect of over 55% in size
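HEK293 cells carry an SMN2 minigene-luciferase reporter in which exon 7 inclusion puts luciferase in frame. Cells were seeded at 2000 cells/well, attached for 10-12 hours, then exposed to compounds for 30-36 hours at 37C before ONE-Glo luminescence.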
ELG1 genotox: induces genotoxicity in HEK293T cells with luciferase-tagged ELG1 | Potency, µM (series often up to 46 µM), inactives show at the highest dose activity change, positive = activation, most hits filed as activators | HEK293T ELG1-luciferase reporter, luminescence, 16 h | 1.3% of 330,000 active | AID 504466; note: % of control where 0% means no effect; nearly all actives have a fitted effect of over 60% in size
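Reporter readout depends on ELG1 protein level, which increases with genetic stress. After 16 hr compound exposure at 37 °C, luciferase activity was quantified using ONE-Glo.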
Rab9 prom act: activators of Rab9 promoter | Huh7 Rab9 promoter-luciferase reporter, luminescence, 24 h | Potency, µM (titrated, usually from 9.22 µM), for inactives: at the highest dose activation, negative = inhibition, actives largely listed as activators | 2.8% of 320,000 active | AID 485297; note: % of control where 0% means no effect; nearly all actives have a fitted effect of over 60% in size
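Using Huh7 cells stably transfected with Rab9 promoter–luciferase, compounds were incubated 24 h at 37 °C, 5% CO2; luciferase luminescence was read 10 min after reagent addition.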
NPC1 promoter act: activates the NPC1 promoter; Potency, µM (series often up to 9.22 µM), inactives show at the top dose activation, actives largely listed as activators; AID 485313; Huh7 NPC1 promoter luciferase reporter, 24 h; 2.4% of 320,000 active; note: % of control where 0% means no effect; nearly all actives have a fitted effect of over 60% in size
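Luciferase expression driven by the NPC1 promoter was measured in stably transfected Huh7 cells after a 24 h compound incubation, using a luciferase reagent and a luminescence read.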
ELG1 repair inh: ELG1-dependent DNA repair inhibition. 2.3% of 330,000 active. Potency, µM (series often up to 46.1 µM), inactives show at the highest dose activity change, negative = inhibition, usual class: inhibitors. HEK293T ELG1-luciferase reporter, luminescence, 16 h; DNA damage induced by 5-fluorouridine; note: % is set by controls: 0 for no effect and ±100 for the full control effect; nearly all actives have a fitted effect of over 55% in size
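DMSO vehicle served as the neutral condition. Each well held 2,000 cells given 5-fluorouridine plus compound; after 16 hr at 37 °C/5% CO2, ONE-Glo was added and luciferase measured 30 min later.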
ELG1 FLuc counter: luciferase inhibition in cell-free luciferin readout for ELG1 hits; Potency, µM (top dose mostly 46.1 µM), for inactives: at the top dose activity change, negative = inhibition, most hits filed as inhibitors; 3% of 350 active; shares compounds with ELG1 repair inh; cell-free firefly luciferase luminescence counter-screen, ViewLux; note: % is set by controls: 0 for no effect and ±100 for the full control effect
ELG1 Luc conf: confirmation of human ELG1-dependent DNA repair inhibitors; HEK293T ELG1-luciferase levels, luminescence; cells co-treated with 5-fluorouridine; shares compounds with ELG1 repair inh; Potency, µM (highest dose often 46.1 µM), for inactives: top-dose activity change, negative = inhibition, actives largely listed as inhibitors; AID 624248; 68% of 670 active; note: % is set by controls: 0 for no effect and ±100 for the full control effect; nearly all actives have a fitted effect of over 55% in size
ELG1-Luc MMS: confirmation of human ELG1 repair inhibitors, MMS stimulated | shares compounds with ELG1 repair inh | HEK293T luciferase-tagged ELG1 level, MMS stimulated | Potency, µM (highest dose often 46.1 µM), for inactives: at the highest dose activity change, negative = inhibition, hits mostly inhibitors | 53% of 670 active | AID 624249; note: % is set by controls: 0 for no effect and ±100 for the full control effect; nearly all actives have a fitted effect of over 60% in size
ELG1 5FU viab: confirmation of ELG1 repair inhibitors: viability with 5FU. cell viability with 5-FU, ELG1-dependent repair. AID 624250. shares compounds with ELG1 repair inh. 670 tested, under 10 active. Potency, µM (top dose mostly 46.1 µM), for inactives: at the highest dose activity change, negative = viability loss, hits mostly cytotoxic;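 note: ELG1-luc HEK293T cells cotreated with 5-fluorouridine at 10 µM final; viability measured 16 h after compound addition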
ELG1 MMS viab: confirmation of ELG1 repair inhibitors: viability with MMS; Cell viability with MMS, ELG1-dependent DNA repair; 33% of 670 active; shares compounds with ELG1 repair inh; Potency, µM (series often up to 46.1 µM), without a hit: top-dose activity change, negative = viability loss, hits mostly cytotoxic;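 note: ELG1-luc HEK293T cells co-treated with 10 µM MMS; viability read 16 h after compound addition; % is set by controls: 0 for no effect and ±100 for the full control effect; nearly all actives have a fitted effect of over 60% in size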
Cell viab unstim: unstimulated viability counter-screen for ELG1 repair hits. AID 624252. 8% of 900 active. Potency, µM (doses to about 45.9 µM), for the others: at the top dose activity change, negative = loss of viability, usual class: cytotoxic. shares compounds with ELG1 repair inh. cell viability counter-screen, unstimulated, luminescence;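 note: compound exposure lasted 16 hours before reading; % is set by controls: 0 for no effect and ±100 for the full control effect; nearly all actives have a fitted effect of over 55% in size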
FLuc biochem: inhibits purified firefly luciferase, counter-screen for ELG1 hits; shares compounds with ELG1 repair inh; purified firefly luciferase, luminescence counter-screen; Potency, µM (doses to about 57.5 µM), for the others: top-dose activity, negative = inhibition, usual class: inhibitors; 10% of 350 active; AID 624253; note: % is set by controls: 0 for no effect and ±100 for the full control effect
Active calls of the source: *; ? = inconclusive; · = no result shown; [ ] = remark or other dose. Calls come from the whole dose curve; as a rule, active = well fitted curve in the direction sought with a large enough effect; inconclusive = small, poorly fitted or top-dose-only effect, or another doubt; inactive = no such curve, though single readings can be large; an effect the other way counts as inactive or inconclusive. Potency is the fitted concentration of half-maximal effect.

SMILES	FLuc modulator	SMN2 splice enh	ELG1 genotox	Rab9 prom act	NPC1 promoter act	ELG1 repair inh	ELG1 Luc conf	ELG1-Luc MMS	ELG1 5FU viab	ELG1 MMS viab	Cell viab unstim	others
Cc1cccc(NC(=O)C2CCN(c3ncnc4c3nc3n4CCCCC3)CC2)n1	-1.7%	·	-2.9%[9.26 µM]	4.7%	-5.8%	1.83µM*	5µM*	?	?	-10.6%	?	ELG1 FLuc counter=5.2%;FLuc biochem=-4.7%
N#Cc1c(NC(=O)C(F)(F)F)sc2c3c(=O)c4ccccc4c(=O)c=3oc3ccccc3c12	·	3.1%[9.22 µM]	·	·	·	·	·	·	·	·	·
Cc1cc2ccccc2n1CCNC(=O)c1ccc(Br)cc1	?	-58.0%	·	·	·	·	·	·	·	·	·
COC(=O)c1ccccc1NC(=O)C1CCN(c2ncnc3c2nc2n3CCCCC2)CC1	6.1%	·	-8.3%	-0.3%	-2.3%	?	11.2µM*	?	?	1.4%	-7.9%	ELG1 FLuc counter=-2.1%;FLuc biochem=-10.6%
Cn1cc(/C=N/NC(=O)c2cccc([N+](=O)[O-])c2)c2ccccc21	-2.1%	2.1%	?	-10.1%	7.0%	?	·	·	·	·	·
O=C(N/N=C/c1ccc([N+](=O)[O-])cc1)c1cc2ccccc2o1	-0.8%	·	16.1%	-5.1%	-5.2%	?	·	·	·	·	·
Cn1nc(CC(=O)Nc2ccc3c(c2)CCC3)c2ccccc2c1=O	0.1%	-78.0%	-7.1%	-25.4%	-25.1%	0.517µM*	?	0.706µM*	-8.2%	0.889µM*	?	ELG1 FLuc counter=-7.6%;FLuc biochem=-13.6%
CC(C)c1ccccc1NC(=O)CN1C(=O)c2cccc3cccc1c23	0.6%	-19.9%	·	·	·	·	·	·	·	·	·
CCc1c(C)nc2ccc(Br)cc2c1SCCC#N	-0.4%	-24.0%	-9.7%	0.5%	0.7%	4.11µM*	7.05µM*	15.8µM*	14.9%	?	-12.1%
COc1ccc(NC(=O)c2sc3nc(N4CCOCC4)c4c(c3c2N)CC(C)(C)OC4)cc1	4.0%	·	18.6%	-0.1%	-4.1%	0.411µM*	0.354µM*	15.3%	?	-6.5%	-0.5%	ELG1 FLuc counter=3.9%;FLuc biochem=-9.1%
